Measurements: ChEMBL document CHEMBL1157539, “Thousands of chemical starting points for antimalarial lead identification” (Nature, 2010)

Legend:
Type in all cases: functional
Plasmodium falciparum [1] = assay: GSK_TCMDC: Inhibition of Plasmodium falciparum 3D7 in whole red blood cells, using parasite LDH activity as an index of growth. Test compounds present at 2uM
Plasmodium falciparum [2] = assay: GSK_TCMDC: Inhibition of Plasmodium falciparum Dd2 in whole red blood cells, using parasite LDH activity as an index of growth. Test compounds present at 2uM
HepG2 = assay: GSK_TCMDC: Percent inhibition of human HepG2 cell line. Test compounds present at 10uM.

Structure (SMILES)	Inhibition (Plasmodium falciparum [1]) [%]	Inhibition (Plasmodium falciparum [2]) [%]	Inhibition (HepG2) [%]
CS(=O)(=O)c1ccc(-c2cnc(N)c(-c3cccc(CO)c3)c2)cc1	98	51	0
O=C(Nc1cccc(CN2CCN(C(=O)c3ccccc3)CC2)c1)c1ccco1.O=C(O)C(F)(F)F	95	42	6
O=C(O)CCSSc1cccc[n+]1[O-]	95	0	100
COc1cc2c(cc1N1CCN(C)CC1)N(C(=O)Nc1ccc(-c3ccncc3)c(Cl)c1Cl)CC2	100	4	10
O=C(Nc1ccc(C(=O)N2CCN(CCN3CCN(c4cccc(C(F)(F)F)c4)CC3)CC2)cc1)c1ccc(OC(F)(F)F)cc1	95	25	38
Cc1c(C)c2c(c(C)c1O)CC[C@@](C)(C(=O)N1CCC(CCN3CCC(c4c[nH]c5ccccc45)CC3)CC1)O2	98	91	37
Cn1cncc1-c1ccc2ncnc(Nc3ccc4c(cnn4Cc4ccccc4)c3)c2c1	100	99	1
c1ccc(Oc2ccc(Nc3ccnc4cc(-c5ccc(CN6CCCCC6)o5)ccc34)cc2)nc1	100	100	18
CN(C)c1ccc(NC2=NC(N)=NC(C)(C)N2)cc1	95	5	0
CCN(CC)CCNc1nccc(N(C)c2ccc(NC(=O)Nc3cc(C(F)(F)F)ccc3F)cc2)n1.O=C(O)C(F)(F)F	97	25	74
Cc1cc(N2CCN(C(=O)OC(C)(C)C)CC2)ccc1N	92	38	11
O=C(O)C(F)(F)F.c1ccc(CN2CCC(NCc3ccccc3-c3cccc(CNC4CCCC4)c3)CC2)cc1	100	59	35
CC(CNc1nc(NCC(c2ccccc2)c2ccccc2)c2nc[nH]c2n1)c1ccccc1 (centres undefined)	93	24	5
N#Cc1ccc(CN2CCCN(c3ccc(NC(=O)c4ccc(F)cc4)cc3)CC2)cc1.O=C(O)C(F)(F)F	90	61	12
CC1(C)CCNc2cc(NC(=O)c3ccc(-c4ncccc4C(F)(F)F)cc3)ccc21.Cl	97	86	7
CC(C)C[C@H](Nc1ccnc(NCC2CCCCC2)n1)C(=O)Nc1ccccc1.O=C(O)C(F)(F)F	87	42	6
CCn1cc(C=C2Oc3c(ccc(O)c3CN3CCCCC3)C2=O)c2ccccc21	100	99	0

Structure (SMILES)	Inhibition (Plasmodium falciparum [1]) [%]	Inhibition (Plasmodium falciparum [2]) [%]	Inhibition (HepG2) [%]
Cc1cccc2nc(-c3ccc(-c4ccc(CN5CCC(C(N)=O)CC5)cc4)s3)[nH]c12.O=C(O)C(F)(F)F	97	51	4
Cc1ccnc2nc(C(=O)Nc3cc(Cl)ccc3N3CCOCC3)nn12	84	63	0
Cc1ccc(-c2nc(Nc3ccncc3)c3ccccc3n2)s1	95	34	6
Cn1nc(-c2ccc(Cl)cc2)c2cc(C(=O)NCCN3CCOCC3)sc21	97	29	21
Cl.N[C@@H](CCNC1CCN(c2cccc(C(F)(F)F)c2)CC1)Cc1ccc(F)c(F)c1	100	69	100
c1ccc(-c2ccc(-c3nc4ccccc4[nH]3)cc2)cc1	93	83	10
Cl.N#Cc1ccc2c(c1)CCN(CCC1CCC(NC(=O)/C=C/c3ccc4ccccc4c3)CC1)CC2 (centres undefined)	97	12	20
CCN(CC)S(=O)(=O)n1ncc2c3c(N)nc(N)nc3ccc21.Cl	93	16	67
Cc1cccc(CNc2ncc(C)c(NCCC(=O)Nc3ccccc3)n2)c1.O=C(O)C(F)(F)F	81	10	18
Cc1cc(C)c(NC(=O)N[C@H]2CCN(CCCCCNC(=O)/C=C/c3ccc(Cl)c(Cl)c3)C2)c(C)c1	91	3	12
Cc1cc(=NN=Cc2ccc(F)cc2)c2cccc(C)c2[nH]1	100	99	7
NS(=O)(=O)c1cccc(Nc2nccc(-c3c(-c4cccc(NC(=O)c5c(F)cccc5F)c4)nn4ccccc34)n2)c1	98	97	81
CC(C)CNCc1cccc(-c2cccc(CN(CCCN3CCN(C)CC3)C(=O)/C=C/c3ccccc3)c2)c1.O=C(O)C(F)(F)F	90	88	44
CC(=O)Nc1ccc(C(=O)Nc2cccc(-c3csc(-c4nc5ccccc5[nH]4)c3)c2)cn1	100	97	6
Cc1nc2ccc3ccc(CNc4ccc5c(c4)CN([C@H](CCC(=O)O)C(=O)O)C5=O)cc3c2c(=O)[nH]1	87	90	38
Cc1cccc2nc(-c3cccc(-c4cccc(NC(=O)c5ccncc5)c4)c3)[nH]c12	100	78	22
